# Reference: ChEMBL document CHEMBL3988442, “University of Dundee, Small-Polar-MMV Screening Library” (2021)
# Out of some 53,000 compounds screened, about 900 (1.7%) showed an effect of 50% or more. What follows is part of a selection rich in strong results, with near analogues and random picks from the rest.
# Test system: Mycobacterium tuberculosis
# Experiment: Cornell - Phenotypic assay to identify agents that inhibit growth of Mycobacterium tuberculosis
# Type: functional
# Set-up: scale not given: direction of the effect not stated beside the values
# Details: 10 mM as filed; unlikely as a test dose
row,SMILES,Percent Effect [%]
1,COc1cccc(N2CCN(Cc3ccc4occc4c3)CC2=O)c1,21.65
2,COc1ccc(CN(Cc2ccco2)Cc2[nH]cnc2C)c(OC)c1.O=C(O)CC(O)(CC(=O)O)C(=O)O,39.21
3,CCOc1ccccc1CNC(=O)c1cnn(CC)c1C(F)(F)F,4.777
4,COCC(=O)NCc1cc(=O)n2c(n1)CN(Cc1ccccc1)CCC2.O=C(O)C(F)(F)F,6.068
5,COc1cccc(CC(C)NC(=O)NCc2ccn(C)c2)c1 (stereo not given),85.29
6,Cl.Cn1ccnc1CNC(=O)c1ccnc(C2CCNCC2)c1,-5.824
7,O=C(O)CC(O)(CC(=O)O)C(=O)O.c1ccc([C@@H]2CN(Cc3cccnc3)C[C@H]2c2cc[nH]n2)cc1,51.47
8,O=C1CC(c2ccsc2)c2sc(C(=O)O)c(-c3ccc(F)cc3)c2N1 (stereo not given),105.2
9,Cc1nn(C)c(Cl)c1C1CCCN1Cc1noc(C2CC2)n1 (stereo not given),-6.241
10,O=S(=O)(Nc1ccc(N2CCOCC2)cc1)c1cccc(F)c1,107.6
11,CCNc1ncc(C(=O)NCc2ccc(F)c(C(F)(F)F)c2)cn1,-33.7
12,Cc1ccccc1NC1CCN(C(=O)CCc2ccco2)CC1,50.28
13,CC(C)(C(N)=O)S(=O)(=O)c1ccc(Br)cc1,7.461
14,COCCN1C(=O)C2(CCC(C(=O)Nc3cccc(C)c3)CC2)N=C1C (stereo not given),23.11
15,Cc1noc(NC(=O)CCNC(=O)c2ccc(Br)cc2)n1,-19.08
16,CCc1ccc(CN2CCN(c3ncc(Cl)cn3)CC2)nc1,55.1
17,Cc1nc(N2CCCOC(Cn3cccn3)C2)c2sccc2n1 (stereo not given),26.84
18,COc1ccccc1C1(CNc2nnc(C)c(C)c2C#N)CCCC1,86.76
19,O=C(c1cc(C2CC2)[nH]n1)N1CCN(Cc2ccc3c(c2)OCO3)CC1,83.19
20,CC(=O)N1CC(C(=O)NCCc2ncc(C)s2)C1,6.986
21,CN(C)CCC1CCN(c2cc(N3CCCC3CO)ncn2)CC1 (stereo not given),-19.44
22,Cc1nc(C)n(CCC(=O)NCC2CCCOC2)n1 (stereo not given),20.26
23,NCc1cn(-c2ccccc2C(=O)NCc2ccccc2Cl)cn1,-8.218
24,Cn1cccc1C(O)CNC(=O)c1ccc(F)c(F)c1 (stereo not given),19.39

row,SMILES,Percent Effect [%]
1,CS(=O)(=O)CCCC(=O)Nc1cc(-c2cccc(F)c2F)n[nH]1,-2.681
2,CC1CCN(C(=O)C2CC(=O)N(c3cnn(C(C)C)c3)C2)CC1 (stereo not given),-3.187
3,O=C(NCCNc1ncccn1)C1CCN(C(=O)NC2CC2)CC1,-5.946
4,CC(=O)Nc1ccc(Oc2cc(C)nc(C3CCCNC3)c2)cc1.Cl (stereo not given),31.88
5,CC(C)CN1C[C@H]2CCN(C(=O)NC3CCCC3)CC[C@H]2S1(=O)=O,15.88
6,COC(=O)Cn1c(=O)nc2n1C(=O)N(c1cccc(C)c1)C2,2.841
7,CCC(=O)N1CCCC(c2nc(N(C)C)ncc2-c2ccc(F)cc2)C1 (stereo not given),78.09
8,Cc1cc(N2CCC(Cc3ccccc3)CC2)nc(-c2ccncc2)n1,82.9
9,Cc1ccc(S(=O)(=O)NC(=O)c2c(C)noc2C(C)C)cc1C,26.09
10,COC(=O)C(NC(=O)c1ccc(NC2CC2)nc1)c1ccccc1 (stereo not given),107
11,CCS(=O)(=O)N1C[C@H]2CN(CC3CC3)C(=O)[C@H]2C1,-29.96
12,CN(C)CCN1C(=O)CCC12CCCN(C(=O)c1ccncc1F)C2.O=C(O)C(F)(F)F (stereo not given),-23.79
13,OCCN1CCN(CC(O)c2ccc(C(F)(F)F)cc2)CC1 (stereo not given),-26.61
14,COc1c(CNC2CCOc3ccccc32)c(C)nn1C (stereo not given),23.56
15,Cc1cc(C(=O)N2CC[C@H]3[C@@H]2CCC(=O)N3c2ccccc2)no1,0.08428
16,Cc1nn2c(NC(=O)CSc3nccn3C)csc2nc1=O,-11.03
17,Cc1ccc(CN(CCCN(C)C)Cc2cnc(N(C)C)nc2)o1.O=C(O)CC(O)(CC(=O)O)C(=O)O,-2.664
18,COc1cn(-c2ccccc2)nc1C(=O)NCCN1CCCC(C)C1 (stereo not given),-24.88
19,CC(=O)N1CCC2(C1)CN(S(=O)(=O)c1ccccc1)C2,13.22
20,CNC(=O)CN1CCN(C(=O)Nc2ccc(Cl)cc2F)CC1,-7.252
21,O=C(c1cc(-c2ccn(CC3CC3)n2)n2ccccc12)N1CCCO1,45.3
22,CCn1nccc1CN(C)c1[nH]cnc2nc(C)nc1-2,1.62
23,Cc1ccc(N2N=C(C(=O)O)S(=O)(=O)c3cccnc32)cc1,51.3
24,CNc1c(NCc2ccco2)c(=O)c1=O,-73.54

row,SMILES,Percent Effect [%]
1,CC(=O)Nc1nc(C(=O)N2CCCC(c3cc(C)[nH]n3)C2)cs1 (stereo not given),-1.903
2,CCC(CC)C(=O)N1CCN(Cc2nc3ccccc3c(=O)[nH]2)CC1,5.405
3,CCCC(=O)N(CCCN1CCOCC1)c1nc2c(C)ccc(Cl)c2s1.Cl,110.2
4,COc1cccc(CN(C)C(=O)CN2CC(n3nc(C)cc3C)C2)c1,24.75
5,Cc1ccc(OCCCNC(=O)C2(C)CC(=O)N3C=CC=CC3=N2)cc1 (stereo not given),45.74
6,NC1(c2nc(-c3ccccc3)cc(=O)[nH]2)CCCC1,17.2
7,COc1cc(-c2cc(N)ncn2)cc(OC)c1OC,14.69
8,O=C(c1ccccc1F)N1CC[C@@H]2CN(c3ncccn3)CCO[C@@H]2C1,12.82
9,CN1C(=O)C2(CCN(C(=O)C3CCOCC3)CC2)c2ccccc21,10.41
10,COCCOc1ccc(NCc2cccc3cn[nH]c23)cn1,0.8667
11,O=C1CC(c2ccccc2Br)c2sc(N3CCOCC3)nc2N1 (stereo not given),44.02
12,Cc1cc(N2CCN(C3CCOCC3)CC(C(=O)N(C)C)C2)ncn1 (stereo not given),3.983
13,CCCn1cc(C(=O)N2CCCC2(C)c2nc(C)cc(N)n2)cn1 (stereo not given),-4.951
14,CCc1cc(=O)n(CC(=O)N2CCCC2)c(-c2ccc(F)cc2)n1,28.21
15,COc1cccc(CCC2CCCN(C(C)=O)C2)c1 (stereo not given),19.46
16,CCOc1ccccc1N1CCN(C(=O)NCc2cc[nH]n2)CC1,-20.55
17,Oc1ccc(N2CCN(Cc3ccc(F)cc3Br)CC2)cc1,105.2
18,COCC1CN(Cc2ccc(OC)cc2)Cc2nn(C)cc21.O=C(O)C(F)(F)F (stereo not given),102.7
19,COCc1cccc(NC(=O)N(C)Cc2ncc(C)c(OC)c2C)c1,-1.951
20,Cl.N[C@@H](Cc1ccccc1)c1nnc(S(=O)(=O)Cc2ccc(Cl)cc2)o1,-9.825
21,CC(C)CCc1n[nH]c(C(=O)O)c1Br,50.18
22,CCSc1cccc(NCc2cccnc2)c1,12.75
